# Screening data: PubChem, National Center for Advancing Translational Sciences (NCATS)
# IL1B secr inh: inflammasome signaling inhibition, IL-1 beta readout. THP-1 LPS/ATP IL-1B secretion, AlphaLISA, 16 h; active compounds read low. activity change, % at 57.5 µM. 360,000 tested, 4.7% active. AID 743279; in the data active = activity change below about -50%; inconclusive = mostly about -30% to -49%; note: % is set by controls: 0 for no effect and ±100 for the full control effect
#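 THP-1 cells pretreated 1 hr with compounds (up to 57.5 uM final), then stimulated with LPS (250 ng/mL final) plus ATP (1.25 mM final); secreted IL-1B measured by AlphaLISA after 16 hr, decreased signal indicating inhibition.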
# ATXN viability: cell viability loss in ATXN counter-screen | AID 651635 | Potency, µM (titrated, usually from 56.7 µM), most hits filed as cytotoxic | 400,000 tested, 0.49% active | S2 cells (HEK-293 line with an ATXN2-luciferase reporter) viability, CellTiter-Fluor protease fluorescence, 24 h; note: potency is the fitted concentration of half-maximal effect; nearly all actives have a fitted effect of over 40% in size
# ATXN2 expr inh: inhibitors of ATXN2 expression. HEK-293 ATXN2-luciferase reporter, luminescence, 24 h. Potency, µM (highest dose often 57 µM), without a hit: at the highest dose activity change, negative = inhibition, actives largely listed as inhibitors. 360,000 tested, 0.72% active. AID 1745845; note: potency is the fitted concentration of half-maximal effect; % is set by controls: 0 for no effect and ±100 for the full control effect; nearly all actives have a fitted effect of over 55% in size
#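 ATXN2-luciferase reporter cells (luciferase flanked by upstream and downstream ATXN2 gene portions) were treated 24 h at 37 °C with compounds at up to 57 uM. SteadyGlo luminescence gave expression; GF-AFC fluorescence gave viability.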
# a7 integrin act: activates integrin-mediated alleviation for muscular dystrophy. alpha7betagal myoblasts, beta-gal FDG fluorescence, 48 h. Potency, µM (series often up to 38.3 µM), without a hit: at the highest dose activation, most hits filed as activators. 350,000 tested, 0.064% active. AID 624291;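 note: potency is the fitted concentration of half-maximal effect; 100% = response of the positive control SU9516; nearly all actives have a fitted effect of over 60% in size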
#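 alpha7betagal+/- myoblasts (passage 13, 250/well) treated 48 h at 37C with compounds at 1:260 dilution of DMSO stock. Lysed, then beta-galactosidase activity read as FDG fluorescence (ex 480/em 540) after 30 min, with pre-read for autofluorescence.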
# DRD3 antagonist: antagonists of human D3 dopamine receptor. max response, negative = inhibition, %. P35462. D3R cells, DiscoveRx beta-arrestin luminescence, antagonist mode; active compounds read low. AID 652054. 360,000 tested, 2.5% active; in the data active = max response below about -50%; inconclusive = no clear call, values can overlap the other calls; note: % is set by controls: 0 for no effect and ±100 for the full control effect
# Target sequence (P35462 whole entry, looked up): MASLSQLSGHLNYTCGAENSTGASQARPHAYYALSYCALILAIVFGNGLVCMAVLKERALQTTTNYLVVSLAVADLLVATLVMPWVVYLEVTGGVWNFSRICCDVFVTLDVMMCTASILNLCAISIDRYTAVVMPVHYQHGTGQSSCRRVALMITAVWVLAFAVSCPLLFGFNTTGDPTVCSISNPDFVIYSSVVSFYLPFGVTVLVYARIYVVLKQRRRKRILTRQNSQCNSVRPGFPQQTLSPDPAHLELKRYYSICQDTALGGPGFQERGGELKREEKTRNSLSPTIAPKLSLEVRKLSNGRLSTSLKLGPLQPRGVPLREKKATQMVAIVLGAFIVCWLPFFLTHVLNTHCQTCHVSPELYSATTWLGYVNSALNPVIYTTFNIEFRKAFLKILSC
#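 Cells expressing the human receptor were seeded at 1500 cells/well, incubated overnight at 37 degrees C in 5% CO2, then exposed to library compounds with dopamine controls for 90 minutes at 37 degrees C before luminescent detection.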
# D3 ag: D3 dopamine receptor (human) agonism | P35462 | D3R DiscoveRx beta-arrestin cells, luminescence, 90 min | max activation, % | 410,000 tested, 0.58% active; in the data active = max activation above about 30%; note: 0% is about no effect
#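 Agonist-mode cell screen: cells plated at 1500/well and incubated overnight at 37 °C, then exposed to library compounds for 90 min at 37 °C. Detection reagent was added for 30–60 min at room temperature, and luminescence was read.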
# An asterisk follows results filed as active; i = inactive; ? = inconclusive; · = no result shown; [ ] = dose if it differs, or a comment. Sampled rows, rich in hits. Any-hit rate of the full collection: about 7%. Unless noted, calls come from the whole dose curve; as a rule, active = well fitted curve in the direction sought with a large enough effect; inconclusive = small, poorly fitted or top-dose-only effect, or another doubt; inactive = no such curve, though single readings can be large; an effect the other way counts as inactive or inconclusive.
SMILES,IL1B secr inh,ATXN viability,ATXN2 expr inh,a7 integrin act,DRD3 antagonist,D3 ag
Cc1cc(N2C3CCC2CC(O)(c2ccc(F)cc2)C3)nc(-c2ccccc2)n1 (stereo not drawn),-56*,i,?,?,-60*,-23
CC(C)COCC1CC2(CC(C)(c3csc(N)n3)OC2=O)C(=O)O1 (stereo not drawn),1,i,5%,0%,-16,-9
CCCc1nc2ccccc2c(C(=O)OCC(=O)Nc2cccc(S(=O)(=O)N3CCOCC3)c2)c1CC,-10,i,?,-36%,16,1
CCn1cc(S(=O)(=O)c2ccc(Cl)cc2)c(=O)c2cc(F)c(N3CCOCC3)cc21,·,·,·,·,·,-16
COc1cc(CNC2CCCC2)cc(Cl)c1OCc1ccccc1F,-76*,·,20µM*,-59%,-7,-5
COc1cc(C(=O)NCCc2c[nH]c3ccccc23)ccc1OCc1c(C)noc1C,-77*,i,-20%,?,30,8
COC(=O)c1ccc(Cn2c(C)c(C(=O)NCc3ccc([N+](=O)[O-])cc3)sc2=O)o1,-3,i,-14%,·,-1,0
ClCCn1cnc2c(SCc3ccccc3)ncnc21,-55*,i,125%,-10%,2,19
Cc1[nH]c2ccccc2c1C(=O)CN1CCSCC1,-4,i,8%,18%,36,-12
O=S(=O)(NN1CCOCC1)c1ccc(Br)s1,-9,i,1%,0%,-7,0
O=C(O)CCCCCN1C(=O)CSC1=S,-19,i,3%,-53%,0,-6
CC(C)CC(NC=C1C(=O)OC(C)(C)OC1=O)C(=O)O (stereo not drawn),33,?,-8%,2%,39,1
C/C(=N\Nc1nc2ccccc2[nH]1)c1ccc(C)o1,-81*,i,55%,12%,11,-8
CCOc1ccc(NC(=S)NNC(=O)c2cc(Br)ccc2Cl)cc1,5,i,-21%,-7%,2,3
O=C1N/C(=N\N=C\c2ccco2)SC1Cc1ccccc1[N+](=O)[O-] (stereo not drawn),11,11µM*,·,-18%,-7,0
COCC(C)n1c(C)cc(C(=O)COC(=O)c2c(C)nn(-c3ccccc3)c2C)c1C (stereo not drawn),-56*,i,3%,-32%,4,0
Fc1ccc(CN2CCN(c3ncccn3)CC2)cc1,-3,i,-5%,-5%,-17,51*
Cc1cccc(-n2cc(CNCCc3nc(C)cc(C)n3)c(-c3cccc(F)c3)n2)c1,?,·,28µM*,-60%,?,-19
Cc1ccc(COc2ccsc2-c2n[nH]c(=S)n2C)cc1,-12,·,·,7%,48,6
CCOc1ccc(NC(=O)c2cc3c(-c4ccccc4F)nn(C)c3s2)cc1,·,i,0%,·,·,5
O=C(/C=C/c1ccc(Cl)cc1Cl)N1CCN(c2ccccc2[N+](=O)[O-])CC1,-60*,?,-13%,-2%,-16,-14
Cc1ccc(CNC(=O)CN2C(=O)NC(C)(c3ccc(Cl)cc3)C2=O)cc1 (stereo not drawn),-52*,i,-20%,-22%,-14,-4
O=C(Nc1nccs1)c1ccc(-c2ccccc2[N+](=O)[O-])o1,-7,i,52%,26%,-6,-2
Cc1ccc(-n2ncc(C(=O)Nc3ccc(Cl)cc3)c2C2CCNCC2)cc1C,-73*,?,?,-57%,-2,6
CCOc1ccc(N=Nc2ccc(O)c3ncccc23)cc1,82,?,?,37%,-58*,-3
SMILES,IL1B secr inh,ATXN viability,ATXN2 expr inh,a7 integrin act,DRD3 antagonist,D3 ag
COC(=O)c1cc(OC)c(OC)c(OC)c1NC(=O)c1ccc(S(=O)(=O)N(C)C)cc1,-4,i,6%,6%,-88*,-2
CN(C)c1cccc(C(=O)NCC2Cc3cccc(-c4cncnc4)c3O2)c1 (stereo not drawn),·,i,·,·,·,·
CN(C)S(=O)(=O)c1cccc(N=C2NN=C(c3ccccc3)CS2)c1,-57*,?,0%,-66%,-2,-7
CNC(=O)c1sc(N2N=C3/C(=C/c4ccccc4)CCCC3C2c2ccccc2)nc1C (stereo not drawn),-12,·,13µM*,2%,21,30
CC(=O)O[C@@H](C[C@@H](C)C1=C2C[C@H](O)C3[C@@]4(C)CCC(=O)C(C)(C)C4CC[C@]3(C)[C@@]2(C)CC1)[C@H]1OC1(C)C (stereo partly drawn),?,35µM*,?,3%,10,50*
COc1ccc(/C(C)=N/NC(=O)CNC(=O)CCc2ccccc2)c(OC)c1,28,?,-6%,-11%,11,12
O=C(OCC(=O)N1CCOCC1)c1cc(S(=O)(=O)N2CCOCC2)c(Cl)cc1Cl,-84*,i,-12%,-40%,-13,5
Cc1cc(Nc2ccc(F)c(F)c2)nc(-c2ccccc2O)n1,0,i,-25%,0%,14,4
O=C(/C=C/c1cccc([N+](=O)[O-])c1)c1ccco1,-7,?,-33%,1%,?,-13
O=C(NCCN1CCC(n2c(=O)[nH]c3ccccc32)CC1)c1cccc(Cl)c1,?,i,-19%,·,-98*,-12
O=C(Nc1ccc(Nc2ccccc2)cc1)C(Cl)Cl,-89*,?,-16%,3%,-9,1
COCCNc1nc(C)cc(-c2cc(C(=O)Nc3ccccc3)on2)n1,16,i,8%,-1%,24,3
Nn1c(SCC(=O)NCC2CCCO2)nnc1-c1cc(Cl)ccc1Cl (stereo not drawn),9,i,1%,-11%,9,3
N=c1oc2cc(O)ccc2cc1C(=O)Nc1ccc(Cl)cc1,-89*,·,10%,36%,26,5
CCc1ccc2[nH]c(=O)c(CN(CCN(CC)CC)C(=O)NC3CCCCC3)cc2c1,-56*,?,-26%,-60%,-13,-17
COc1ccc2[nH]c(=O)c(CN(Cc3ccco3)Cc3nnnn3Cc3ccccc3)cc2c1,-8,i,9%,-44%,32,-1
O=C(CCN1CCC(c2ccccc2)C1)c1cccs1 (stereo not drawn),-15,?,?,-34%,-66*,-25
Cc1oc(-c2cccs2)nc1CN1CCN(CC(C)C)C(CCO)C1 (stereo not drawn),16,i,-13%,8%,-11,-4
CCOc1ccc(S(=O)(=O)N2CCC(C(=O)NC3CC3)CC2)cc1C,-7,i,-3%,34%,-4,20
O=C(N1CCN(Cc2ccccc2)CC1)C12CC3CC(CC(C3)C1)C2,-29,i,-12%,17%,-65*,1
Cc1ccc(NS(=O)(=O)c2cccc(C(=O)NCC(c3ccc(F)cc3)N3CCOCC3)c2)cc1 (stereo not drawn),-51*,i,-22%,-3%,-8,-18
O=C(CC(c1ccccc1)c1cc(Br)ccc1O)NCC1(c2ccccc2)CCCC1 (stereo not drawn),·,35µM*,?,·,·,30*
